Screens: PubChem, National Center for Advancing Translational Sciences (NCATS)
BAZ2B inh – blocks human BAZ2B; AlphaScreen BAZ2B-H3K14Ac peptide displacement; Potency, µM (series often up to 114 µM), inactives show top-dose activity change, negative = inhibition, actives largely listed as inhibitors; 4.4% of 360,000 active; further: on the % scale 0 is the no-effect control and ±100 the full control effect; nearly all actives have a fitted effect of over 60% in size
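Multi-concentration screen (max 110 uM) measuring displacement of acetylated histone H3 peptide from BAZ2B by AlphaScreen, using 50 nM protein, 50 nM peptide and 10 ug/mL streptavidin donor plus Ni-chelate acceptor beads.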
Sfp inh – Sfp phosphopantetheinyl transferase inhibition; Potency, µM, for inactives: largest response in the series, negative = inhibition, usual class: inhibitors; Biochemical Sfp PPTase activity, qHTS; 3.5% of 310,000 active; Q9F4F7;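 further: the enzyme is Sfp with the accession as filed and its product quenches rhodamine fluorescence; 0% = enzyme reaction without inhibitor and -100% = no enzyme wells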
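Buffer: 50 mM Hepes-Na pH 7.6, 10 mM MgCl2, 0.01% Nonidet P-40, 0.01% BSA. Enzyme 15 nM, pre-exposed to compound 15 min; substrates then added and fluorescence change tracked over 30 min.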
L3MBTL1 inh – inhibitors of human L3MBTL1. 0.66% of 230,000 active. Potency, µM (titrated, usually from 57.1 µM), for the others: at the top dose activity, negative = inhibition, actives largely listed as inhibitors. AlphaScreen L3MBTL1–H3K9me1 peptide binding. Q9Y468; further: on the % scale 0 is the no-effect control and ±100 the full control effect; nearly all actives have a fitted effect of over 60% in size
Target sequence (Q9Y468 whole entry, looked up): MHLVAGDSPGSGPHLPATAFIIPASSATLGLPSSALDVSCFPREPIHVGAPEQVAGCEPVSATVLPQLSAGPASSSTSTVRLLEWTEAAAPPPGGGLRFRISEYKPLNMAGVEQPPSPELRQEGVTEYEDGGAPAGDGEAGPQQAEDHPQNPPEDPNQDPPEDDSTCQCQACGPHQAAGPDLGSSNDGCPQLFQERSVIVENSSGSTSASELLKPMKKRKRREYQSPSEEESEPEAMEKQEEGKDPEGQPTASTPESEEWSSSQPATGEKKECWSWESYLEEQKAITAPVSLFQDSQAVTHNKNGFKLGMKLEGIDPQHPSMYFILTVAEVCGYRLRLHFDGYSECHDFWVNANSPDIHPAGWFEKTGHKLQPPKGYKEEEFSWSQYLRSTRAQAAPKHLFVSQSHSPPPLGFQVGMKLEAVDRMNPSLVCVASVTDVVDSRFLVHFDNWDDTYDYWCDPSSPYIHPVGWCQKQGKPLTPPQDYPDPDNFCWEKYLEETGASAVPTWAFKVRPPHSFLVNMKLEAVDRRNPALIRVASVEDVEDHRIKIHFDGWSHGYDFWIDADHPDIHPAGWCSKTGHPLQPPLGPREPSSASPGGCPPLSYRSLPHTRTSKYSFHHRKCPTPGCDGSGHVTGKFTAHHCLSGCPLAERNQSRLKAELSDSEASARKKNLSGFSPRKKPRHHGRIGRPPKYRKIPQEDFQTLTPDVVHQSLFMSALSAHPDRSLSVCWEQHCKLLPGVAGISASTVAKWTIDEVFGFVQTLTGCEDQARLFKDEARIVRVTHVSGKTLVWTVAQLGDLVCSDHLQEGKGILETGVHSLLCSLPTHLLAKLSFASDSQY
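Read-out is AlphaScreen signal from streptavidin donor and nickel chelate acceptor beads (10 ug/mL final each) bridging L3MBTL1 (50 nM) and biotinylated K9-monomethylated H3(1-15) peptide (75 nM), after 30 min compound exposure at room temperature.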
JMJD2A Tudor inh – JMJD2A Tudor domain (human) inhibition. 4.4% of 390,000 active. O75164. Potency, µM (series often up to 114 µM), inactives show at the top dose activity change, negative = inhibition, actives largely listed as inhibitors. AlphaScreen JMJD2A-Tudor / H3K4me3 peptide binding; further: on the % scale 0 is the no-effect control and ±100 the full control effect; nearly all actives have a fitted effect of over 50% in size
HP1b binding inh – HP1-beta chromodomain-methylated histone interaction inhibition | Potency, µM (series often up to 114 µM), inactives show top-dose activity change, negative = inhibition, hits mostly inhibitors | 0.56% of 390,000 active | P83916 | AlphaScreen HP1-beta / biotin-H3K9me3 peptide binding; further: nearly all actives have a fitted effect of over 70% in size
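Compound inhibition of the preformed complex between 50 nM HP1-beta and 50 nM biotinylated H3K9me3 peptide was read by AlphaScreen. Buffer was PBS pH 7.4 with 0.01% Tween-20. Incubations ran 30 min at room temperature, with 10 ug/mL donor/acceptor beads.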
G9a inh – blocks human histone lysine methyltransferase G9a. G9a H3K9 monomethylation, AlphaScreen, 2 h. Potency, µM (titrated, usually from 102 µM), for the others: at the highest dose activity, negative = inhibition, most hits filed as inhibitors. 8.8% of 350,000 active. AID 504332; further: on the % scale 0 is the no-effect control and ±100 the full control effect; nearly all actives have a fitted effect of over 75% in size
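Step 1: enzyme (final 20 nM) with compound, 15 min RT. Step 2: substrate peptide 500 nM and SAM 20 uM, 2 h RT. Step 3: anti-H3K9me1 antibody and AlphaScreen beads, 10 min, then plate read.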
An asterisk follows results filed as active; [ ] = remark or other dose. Hits are enriched below; roughly 12% of the tested compounds scored in any of these assays. The call rests on the fitted dose curve; in most records, active means well fitted curve in the direction sought with a large enough effect; inconclusive means small, poorly fitted or top-dose-only effect, or another doubt; inactive means no such curve, though single readings can be large; an effect the other way counts as inactive or inconclusive. Potency means the concentration at half of the fitted maximal effect.

Results for CCc1ccc(S(=O)(=O)O)cc1 ?
Sfp inh: 21%; G9a inh: -47%[12.7 µM]

What do the screens show for `O=C(NCCOc1ccccc1)c1cc([N+](=O)[O-])ccc1N1CCOCC1`?
BAZ2B inh: 1%; L3MBTL1 inh: 4%; JMJD2A Tudor inh: -19%; HP1b binding inh: 15%; G9a inh: 34%[12.7 µM]

How did CCN1CCN(S(=O)(=O)c2ccc(OC)cc2)CC1 do in these assays?
BAZ2B inh: -13%; Sfp inh: 11%; JMJD2A Tudor inh: -10%; HP1b binding inh: 44%; G9a inh: -6%

Results for O=C(CSc1ccc(Cl)cc1)NC(=O)NCc1ccco1 ?
BAZ2B inh: inconclusive; Sfp inh: -11%; JMJD2A Tudor inh: -1%; HP1b binding inh: 39%; G9a inh: -33%

How did CC(=O)Nc1ccc(SCC(c2ccccc2)N2CCN(C)CCC2=O)cc1 (stereo not drawn) do in these assays?
Sfp inh: -7%; JMJD2A Tudor inh: -11%; HP1b binding inh: 15%

How did COc1ccc(OC)c2c(C)cc(N3CCN(C(=O)c4ccc(F)cc4)CC3)nc12 do in these assays?
BAZ2B inh: 50µM*; Sfp inh: -24%; JMJD2A Tudor inh: inconclusive; HP1b binding inh: -27%; G9a inh: inconclusive

Results for CCOC(=O)C1CCCN(C(=O)Cn2sc3nc(C)cc(C)c3c2=O)C1 (stereo not drawn) ?
BAZ2B inh: 15%; Sfp inh: 1.8µM*; JMJD2A Tudor inh: 5.6µM*; HP1b binding inh: inconclusive; G9a inh: 1.6µM*

What do the screens show for `CCOc1ccc(-c2cc(OC(=O)c3ccccc3)c3c(C)oc(C)c3c(=O)c2)cc1`?
BAZ2B inh: 35µM*; JMJD2A Tudor inh: inconclusive; HP1b binding inh: -8%; G9a inh: 11µM*

Results for Cc1ccc2cc(CN(C(=O)c3ccco3)c3ccccc3)c(=O)[nH]c2c1 ?
BAZ2B inh: 3%; Sfp inh: 28µM*; L3MBTL1 inh: 2%; JMJD2A Tudor inh: -11%; HP1b binding inh: 17%; G9a inh: inconclusive

How did Cc1ccc(N=C2NC(=O)CS2)cc1 do in these assays?
BAZ2B inh: -2%; Sfp inh: 19%; JMJD2A Tudor inh: -19%[57.1 µM]; HP1b binding inh: 60%; G9a inh: 0%[12.7 µM]

What do the screens show for `O=C(O)CCCC(=O)Nc1ccc(N2CCCC2)cc1`?
BAZ2B inh: 4%; Sfp inh: 10%; L3MBTL1 inh: inconclusive; JMJD2A Tudor inh: inconclusive; HP1b binding inh: 41%; G9a inh: 40µM*

What do the screens show for `c1ccc(OCC2CCNCC2)nc1`?
BAZ2B inh: -20%; Sfp inh: -5%; JMJD2A Tudor inh: -11%; HP1b binding inh: 12%; G9a inh: 79µM*

Results for CC(NC(N)=O)C(=O)Nc1ccc(Cl)c(S(=O)(=O)Nc2ccc(Cl)cc2)c1 (stereo not drawn) ?
BAZ2B inh: -6%; Sfp inh: 13%; L3MBTL1 inh: 10%; JMJD2A Tudor inh: -14%; HP1b binding inh: 28%; G9a inh: -9%

How did CS(=O)(=O)c1nc(-c2ccc(F)cc2)cc(C(F)(F)F)n1 do in these assays?
BAZ2B inh: -3%; Sfp inh: inconclusive; L3MBTL1 inh: 1%; JMJD2A Tudor inh: -10%; HP1b binding inh: 64%; G9a inh: 45µM*

What do the screens show for `Cc1nc(C(=O)NNC(=O)c2ccc(Cl)cc2)cs1`?
BAZ2B inh: 1%; Sfp inh: -3%; L3MBTL1 inh: 13%; JMJD2A Tudor inh: -10%; HP1b binding inh: 24%; G9a inh: inconclusive

Results for Cc1cc2c(s1)c1cnn(Cc3ccc(S(C)(=O)=O)cc3)c(=O)c1n2C ?
JMJD2A Tudor inh: -3%

What do the screens show for `C#CCOCCOCCOCCNc1nc(N2CCN(C(=O)Cn3cc(CCCN=C(N)N)nn3)CC2)nc(N2CCN(C(=O)[C@H](CCCCN)n3cc(CCCC)nn3)CC2)n1`?
BAZ2B inh: 79µM*; L3MBTL1 inh: -2%; JMJD2A Tudor inh: -35%; HP1b binding inh: 36%; G9a inh: -2%[2.33 µM]
